Screening data as filed in PubChem.
Only some compounds are listed: those with a hit (about 3.6% of all), similar ones and a draw of the others.
Pf apPOL block: Pf-apPOL inhibitors, biochemical, fluorescence; Plasmodium falciparum apicoplast DNA polymerase (apPOL); Recombinant Pf-apPOL, molecular beacon fluorescence, 1.5 h; inhibition, % at 10 µM; 210,000 compounds, 0.25% hits
mHTT-CaM PPI inh: mutant huntingtin-calmodulin interaction inhibitors – biochemical, AlphaScreen, primary screen. 190,000 compounds, 3.6% hits. AlphaScreen His-mHTT/GST-CaM binding, luminescence. inhibition, % at 15 µM. P42858
Numbers stand for hits; i = inactive; nt = not tested or not shown; ! = a repeat was not active. Rule as the data show it: active = inhibition above about 50%; inactive = the rest.

SMILES	Pf apPOL block	mHTT-CaM PPI inh
CC1CCCCN1CC(=O)N1N=C(c2ccc(F)cc2)CC1c1cccn1C (centres undefined)	i	60
COc1ccc(C2/C=C\CN(C(=O)c3ccc(C)cc3)[C@@H](C)C(=O)N2Cc2ccc(F)cc2)cc1 (some centres undefined)	i	93.3
Cc1ccc(C(=O)N2CC(C(=O)N3CCOCC3)C(c3cccc(F)c3)C2)cc1 (centres undefined)	i	i
COc1ccccc1C1CCN(C(=O)CSCc2cccc3ccccc23)CC1	i	nt
N#CC1=C(N)Oc2n[nH]c(-c3ccccn3)c2C1c1ccc([N+](=O)[O-])s1 (centres undefined)	i	99
Cc1c(-c2ccnn2C(=O)c2ccco2)cnn1-c1ccccc1	i	nt
Cc1nc2c(NC(=O)c3ccccn3)cccn2n1	i	50.4
CC(C)(C)C(=O)N1CCCC(c2ccnc(Nc3cccc(F)c3)n2)C1 (centres undefined)	i	77.9
COc1ccc(Br)cc1C=Nc1c(-c2ccco2)nc2ccccn12	i	i
O=S(=O)(Nc1ccc(Cn2cncn2)cc1)c1ccc(Br)cc1	i	i
Cc1ccc(NCCNC(=O)COc2ccc(Cl)cc2Cl)nn1	i	i
O=C(Nc1ccccc1Cl)c1cnn2c(C(F)(F)F)cc(-c3ccco3)nc12	i	i
NC(=O)c1c(Nc2ccccc2Cl)sc(C(=O)c2ccccc2)c1N	i	86
O=c1nc2s/c(=C\c3cccc(Br)c3)c(=O)n2nc1Cc1ccccc1	i	i
COC(=O)c1ccc(NC(=O)c2ccc(S(=O)(=O)N(Cc3ccco3)C3CC3)o2)cc1	i	i
CC1Oc2ccccc2C=C1C=CC(=O)c1cccc(O)c1 (centres undefined)	i	61
NS(=O)(=O)c1ccc(-c2ccc(C=O)o2)cc1	i	i
COc1ccc(C2/C=C\CN(Cc3ccccc3)[C@@H](C)C(=O)N2Cc2ccc(F)cc2)cc1 (some centres undefined)	i	73.4
CC(C)c1ccc(C2C(C(=O)c3ccco3)=C(O)C(=O)N2CCN(C)C)cc1 (centres undefined)	i	i
Cc1[nH]nc2c1C(c1ccc3c(c1)OCO3)C(C#N)=C(N)O2 (centres undefined)	i	i
CSC(=C(C#N)S(=O)(=O)C(C)C)N1CCCCC1	i	nt
CCCCCCCC(=O)NN1C(=O)C(=Cc2ccc(O)c(OC)c2)SC1=S	i	88
COc1ccc(C(=O)NCc2nc3ccccc3n2Cc2ccccc2F)cc1OC	i	58
O=C1CCCC2=C1C(c1ccc3c(c1)OCO3)C1C(=O)c3ccccc3C1=N2 (centres undefined)	i	55
Cc1ccc(O)c(N=Cc2cccc([N+](=O)[O-])c2O)c1	i	i
SMILES	Pf apPOL block	mHTT-CaM PPI inh
CN(C)Cc1c(O)ccc2c(-c3ccccc3)cc(=O)oc12	i	i
COc1ccc(CN2CCC(C(=O)N3CCCCC3)CC2)c(OC)c1	i	i
CN(C)c1ccc(-c2nc3n(n2)C(c2ccc(F)cc2)C2=C(CCCC2=O)N3)cc1 (centres undefined)	i	50.6
CCCCC1C(=O)N(c2ccccc2)N(c2ccccc2)C1=O	i	nt
COc1ccc(C2=N/C(=C\c3cccc(Br)c3)C(=O)O2)cc1[N+](=O)[O-]	i	i
COc1nc(-n2nc(C)cc2C)nc(-n2nc(C)cc2C)n1	64	i
O=C(NCCCN1CCN(c2cccc(Cl)c2)CC1)C1(n2cccc2)CCCCC1	i	98
Cc1ccc(NC(=O)CN2CCN(C3c4ccccc4-c4ccccc43)CC2)cc1F	i	i
O=C(CSc1n[nH]c(-c2ccccc2)n1)Nc1ccccc1[N+](=O)[O-]	i	i
Cc1c(C)n(CC(O)CN2CCN(Cc3ccccc3)CC2)c2ccccc12 (centres undefined)	i	i
COc1ccc(-c2[nH]ncc2-c2cnn(-c3ccccc3)c2)c(O)c1C	i	i
O=C(NC1CC2CC1N(C(=O)COc1cccc(Cl)c1)C2)c1cccnc1 (centres undefined)	i	i
O=C(CCC(=O)N1Cc2cccn2-c2ccccc21)NC1CCCC1	i	i
NCCCCCCNC(=O)c1c(O)c2cccc3c2n(c1=O)CC3	i	100
O=C(NC1CCCCC1)c1nn2c(c1Cl)NC(c1cccs1)CC2C(F)(F)F (centres undefined)	i	i
CCCCn1c(-c2cccc(OC)c2)nc(=S)c2c1CCCC2	i	i
Cc1cc(I)cc2c1NC(C(=O)O)C1CC=CC21 (centres undefined)	i	i
CNc1ccc([N+](=O)[O-])cc1-n1cc2c(c1-c1ccccc1)c(=O)n(C)c(=O)n2C	65	i
CCCn1cc(C2=CCN(S(=O)(=O)c3ccc(C)c(Cl)c3)CC2)c2cccnc21	i	i
Cc1ccc(C(=O)N2CCC(n3nc(-c4ccsc4)ccc3=O)CC2)cc1	i	100
Cn1ccc2c(N(c3ccccc3)C3CCCCC3)cc3c(c21)C1CCC3O1 (centres undefined)	i	i
CC(C)NC(=O)C1CCCCN1C(=O)c1cc(-c2cccc(Cl)c2)on1 (centres undefined)	i	i
Cn1c(=O)c([N+](=O)[O-])c(NCc2ccccc2)c2ccccc21	i	i
COc1ccc(C)cc1NS(=O)(=O)c1cc2c(s1)CCN(C(=O)C1CC1)C2	i	i
OC(CNCCc1ccccc1)CN1c2ccccc2Sc2ccccc21 (centres undefined)	i	100
SMILES	Pf apPOL block	mHTT-CaM PPI inh
CC(=O)Nc1ccc(Nc2nc(-c3c(C)nc4ccccn34)cs2)cc1	i	i
O=C1NC(=O)c2cc(-c3ccccc3)ccc21	i	i
COc1cccc(C(CC(=O)N2CCCC2)c2c[nH]c3ccccc23)c1 (centres undefined)	i	i
Cc1ccnc(NC(=O)CSc2nc(C)cc(C)n2)c1	i	i
CSc1ccc(C(Nc2ccccn2)c2ccc3ccc(C)nc3c2O)cc1 (centres undefined)	i	78.0
COc1ccc(/C=c2\sc3nc(-c4ccc(Cl)cc4)nn3c2=O)c(OC)c1	i	i
C=CCn1c(=O)c(C(=O)Nc2ccccc2)c(O)c2ccccc21	i	i
CN(C(=O)c1cc(-c2ccc3c(c2)OCO3)on1)C1CCCCC1	i	i
CCCNC(=O)N1CCN(c2ccc(C)c(Cl)c2)C(=O)C1C (centres undefined)	i	i
O=C(C1CCc2nc(N3CCCC3)ncc2C1)N1CCN(Cc2ccc3c(c2)OCO3)CC1 (centres undefined)	i	i
O=[N+]([O-])c1ccc(CSc2cccc3cccnc23)cc1	i	63.0!
COc1cccc(CN2CCc3nc(Nc4ccc5c(c4)OCO5)ncc3C2)c1OC	i	i
CC1CCN(C(C(=O)NC2CCCC2)c2cc3c(cc2[N+](=O)[O-])OCO3)CC1 (centres undefined)	i	i
CN(CC(=O)NCc1cccs1)c1nc2ccccc2s1	i	i
COc1ccccc1N1CCN(C(=O)c2nn(-c3ccc(F)cc3)c(=O)cc2OC)CC1	i	i
CN1CCN(c2ccc(/C=C3\Sc4ccccc4C3=O)cc2[N+](=O)[O-])CC1	i	72
CCCc1cc(-c2oncc2-c2ccc3c(c2)OCCO3)c(O)cc1OC	i	63
CC(=O)N1CC(C(=O)NCc2ccccn2)CCC1c1ccc(F)c(C)c1 (centres undefined)	i	80
O=C(NN=Cc1ccc([N+](=O)[O-])s1)c1nc(-c2ccc([N+](=O)[O-])o2)no1	i	nt
CC1(C)CC(=O)C2=C(C1)N=C1c3ccccc3C(=O)C1C2c1ccc2c(c1)OCO2 (centres undefined)	i	i
O=[N+]([O-])c1ncn(Cc2cccc(Br)c2)n1	i	i
O=C(c1ccc([N+](=O)[O-])cc1Cl)N1CCc2ccccc21	i	i
CCOC(=O)c1ccc(NC(=O)N2CCC3(CC2)Nc2cc(F)ccc2-n2cccc23)cc1	i	56
